{
  "source": "PubChem BioAssay (NCATS)",
  "note": "Inconclusive results are not listed. Values without a mark were called inactive. Activity calls are given as the source filed them. Calls follow the shape of the dose curve; as a rule, active = well fitted inhibition curve with a large enough effect; inconclusive = small, poorly fitted or top-dose-only effect; inactive = no such curve, though single readings can be large or run the other way. Potency is read from the fitted curve at half-maximal effect.",
  "data": [
    {"test": "BET inhibitor-based combinations targeting novel dependencies in MECOM-rearranged (r) AML: OCI-AML3 cell line (AID 2202232); also: nearly all actives have a fitted effect of over 35% in size", "conditions": "CellTiter-Glo luminescence, 48 h; Potency: OCI-AML3 viability; series mostly up to 46 µM; viability (% of control): at the top concentration", "description": "Ecotropic viral insertion site 1 (EVI1) is located on chromosome 3q26.2 as part of the MECOM (MDS and EVI1 complex) locus. Under normal hematopoiesis, EVI1 is a regulator of hematopoietic stem cell maintenance and self-renewal and EVI1 levels decrease as the cells differentiate. In approximately 5-10% of de novo acute myeloid leukemia (AML) EVI1 is aberrantly expressed, including Chromosomal inv(3)(q21;q26.2) or t(3;3)(q21;q26.2) alterations (MECOM-r) that account for about 50% of AML with EVI1 overexpression 31. AMLs with high levels of EVI1 have a poor prognosis and an overall survival time averaging between 10-14 months. EVI1 overexpression confers resistance in leukemia cells, highlighting the need to develop new targeted therapies for EVI1 overexpressing AMLs.\nHere, we performed an unbiased chemical drug screening by evaluating the single agent activity of a collection of 2,480 oncology-focused, approved and investigational drugs (NCATS Mechanism Interrogation Plates, MIPE v5.0) against a panel of seven AML cell lines. These included four MECOM-r cell-lines (AML-191, AML-194, UCSD-AML1 and HNT-34) and three non-MECOM-r AMLs (MV4-11, OCI-AML3 and SET-2). Exploiting the mechanistic redundancy built in the library, we identified target-level sensitivities in MECOM-r AML cells and relative activity as compared to other AML subtypes.\nA collection of 2480 mechanistically annotated dugs (MIPE v5.0) was used to screen four 3q26.2 rearranged AML cell lines and three non-3q26.2 rearranged AML cell lines. This library purposely exploits redundancy by including multiple inhibitors of key onco-targets, while simultaneously encompassing mechanistic diversity, targeting more than 800 distinct mechanisms of action. Briefly, cells were seeded in 5 uL of growth media using a Multidrop Combi dispenser into 1536 well white polystyrene tissue culture treated plates (Corning) at a density of 500cells/well. For each cell-line, for each of the 2480 drugs in MIPE v5.0 library, an 11-point dose curve was generated via a 1536 pin-tool. Plates were incubated for 48 hr at standard incubator conditions, covered by a stainless steel gasketed lid to prevent evaporation. Cell viability was determined by luminescence based, Cell Titer Glo assay (Promega). In detail, 3 uL of Cell Titer Glo were added to each well and plates were incubated at room temperature for 15 min with a stainless-steel lid in place. Luminescence readings were taken using a Viewlux (PerkinElmer) with a 2 s exposure time per plate. Compound dose-response curves were normalized to DMSO and empty well controls on each plate. Quantitative drug activity data from dose-response curves was determined utilizing area Under the Curve (AUC) and Z-transformed AUC (Z-AUC, a mean-centering transformation applied to each individual cell-line screened).", "values": [
      {"molecule": "COc1ccc(S(=O)(=O)N(C(C)=O)c2ccccc2/C=C/c2cc[n+]([O-])cc2)cc1", "Potency": "1180 nM (active)"},
      {"molecule": "OC1CCC([C@H](O)C[C@H]2c3c(F)cccc3-c3cncn32)CC1", "note": "(stereo not given in full)", "viability (% of control)": "125%"},
      {"molecule": "C[C@H]1[C@H](O)O[C@@H]2O[C@@]3(C)CC[C@H]4[C@H](C)CC[C@@H]1[C@@]24OO3", "Potency": "1180 nM (active)"},
      {"molecule": "CC(C)NCCCn1c(Sc2cc(Cl)cc(Cl)c2)nc2c(N)ncnc21", "Potency": "10500 nM (active)"},
      {"molecule": "COc1ncc(Nc2ncc([C@H](C)N3CCN(S(C)(=O)=O)CC3)cc2-c2nc(C)nc(N)n2)cc1F", "Potency": "46.8 nM (active)"},
      {"molecule": "CC(C)=CCC[C@](C)(O[C@@H]1O[C@H](CO[C@@H]2O[C@H](CO)[C@@H](O)[C@H](O)[C@H]2O)[C@@H](O)[C@H](O)[C@H]1O)[C@H]1CC[C@]2(C)[C@@H]1[C@H](O)C[C@@H]1[C@@]3(C)CC[C@H](O[C@@H]4O[C@H](CO)[C@@H](O)[C@H](O)[C@H]4O[C@@H]4O[C@H](CO)[C@@H](O)[C@H](O)[C@H]4O)C(C)(C)[C@@H]3CC[C@]12C", "viability (% of control)": "101% [at 15.6 µM]"},
      {"molecule": "CC(=O)N1CCC(Nc2cc(C(=O)NC[C@H](O)CN3CCc4ccccc4C3)ncn2)CC1", "Potency": "4.2 nM (active)"},
      {"molecule": "Cn1ncc(Cl)c1-c1cc(C(=O)NC(CN)Cc2ccc(F)c(F)c2)oc1Cl", "note": "(stereo not given)", "Potency": "18600 nM (active)"},
      {"molecule": "C[C@@H]1CC(=O)Nc2cccc(-c3ccc4c(c3)c(-c3cnn(C)c3)nn4C)c2N1", "Potency": "6610 nM (active)"},
      {"molecule": "CC(C)(C)C(=O)N1N=CC[C@H]1c1ccccc1", "viability (% of control)": "113%"},
      {"molecule": "c1ccc(-c2cc(CCC3CCNCC3)c3ccccc3n2)cc1", "Potency": "20900 nM (active)"},
      {"molecule": "CCN(CC)C(=S)SSC(=S)N(CC)CC", "Potency": "332 nM (active)"},
      {"molecule": "CN1CCN(c2ccc3nc(-c4c(N)c5c(F)cccc5[nH]c4=O)[nH]c3c2)CC1", "Potency": "4680 nM (active)"},
      {"molecule": "C[C@@H]1COCCN1c1cc(-c2ccnn2C)c2ccnc(-c3ccn[nH]3)c2n1", "Potency": "52.5 nM (active)"},
      {"molecule": "COc1cc(-c2cc(-c3ccc(N4CCNCC4)cc3)cnc2C)cc(OC)c1OC", "Potency": "8330 nM (active)"},
      {"molecule": "Nc1nccn2c(C3CCC(C(=O)O)CC3)nc(-c3cc4cccc(Cl)c4[nH]3)c12", "note": "(stereo not given)", "Potency": "4680 nM (active)"},
      {"molecule": "Cc1cc(C(=O)NOCCO)c(Nc2ccc(I)cc2F)n(C)c1=O", "Potency": "5.9 nM (active)"},
      {"molecule": "CC1(N)CCN(c2cnc(-c3cccc(Cl)c3Cl)c(N)n2)CC1", "viability (% of control)": "120% [at 15.6 µM]"},
      {"molecule": "CN[C@@H]1[C@@H](O)[C@@H](O[C@@H]2[C@@H](O)[C@H](O[C@H]3O[C@H](CN)[C@@H](O)[C@H](O)[C@H]3O)[C@@H](N)C[C@H]2NC(=O)C(O)CN)OC[C@]1(C)O", "note": "(stereo not given in full)", "viability (% of control)": "136%"},
      {"molecule": "CC1=NN(c2ccc(C(=O)O)cc2)C(=O)/C1=C/c1ccc(-c2cc(C)c(C)cc2[N+](=O)[O-])o1", "Potency": "235 nM (active)"},
      {"molecule": "Cn1cc(C2=C(c3cn(C)c4cc([N+](=O)[O-])ccc34)C(=O)NC2=O)c2ccccc21", "Potency": "662 nM (active)"},
      {"molecule": "CCCCCCCCCCCCCCCCCCCCCCO", "viability (% of control)": "99.1% [at 15.6 µM]"},
      {"molecule": "CN(C)N=Nc1nc[nH]c1C(N)=O", "viability (% of control)": "99.7%"},
      {"molecule": "CN1CCC(c2c(O)cc(O)c3c(=O)cc(-c4ccccc4Cl)oc23)C1CO", "note": "(stereo not given)", "Potency": "742 nM (active)"},
      {"molecule": "C[C@H](NC(=O)c1c(N)nn2cccnc12)c1cc2cccc(C#Cc3cnn(C)c3)c2c(=O)n1-c1ccccc1", "Potency": "51.2 nM (active)"},
      {"molecule": "Cc1ccc(NC(=O)NCc2ccc3c(c2)CN(C2CCC(=O)NC2=O)C3=O)cc1Cl", "note": "(stereo not given)", "Potency": "3 nM (active)"},
      {"molecule": "COC(=O)[C@@H]1CC2=CC(=O)CC[C@]2(C)[C@@]23O[C@@H]2C[C@@]2(C)[C@@H](CC[C@@]24CCC(=O)O4)[C@H]13", "viability (% of control)": "112%"},
      {"molecule": "CN(C)c1cc(NC(=O)CNC(C)(C)C)c(O)c2c1C[C@H]1C[C@H]3[C@H](N(C)C)C(=O)C(C(N)=O)=C(O)[C@]3(O)C(=O)C1=C2O", "viability (% of control)": "78.6%"},
      {"molecule": "CC(=O)O[C@@]12CO[C@@H]1C[C@H](O)[C@@]1(C)C(=O)[C@H](O)C3=C(C)[C@@H](OC(=O)[C@H](O)[C@@H](NC(=O)OC(C)(C)C)c4ccccc4)C[C@@](O)([C@@H](OC(=O)c4ccccc4)[C@H]21)C3(C)C", "Potency": "3.3 nM (active)"},
      {"molecule": "CNCc1ccc(C)c(NC(=O)c2ccc(Nc3nc(-c4ccccc4)c4ccccc4n3)cc2)c1", "Potency": "16600 nM (active)"},
      {"molecule": "CN1CCN(Cc2ccc(Nc3ncc(Cl)c(Nc4ccccc4S(=O)(=O)N(C)C)n3)cc2)CC1", "Potency": "191 nM (active)"},
      {"molecule": "CCNCCS(=O)(=O)NC[C@@]1(c2ccccc2)SC(NC(=O)C(C)(C)C)=NN1C(=O)C(C)(C)C", "Potency": "4.2 nM (active)"},
      {"molecule": "CCN(CC)CCNC(=O)c1c(C)[nH]c(/C=C2/C(=O)Nc3ccc(-c4csc(-c5ccccc5)n4)cc32)c1C", "Potency": "18600 nM (active)"},
      {"molecule": "N#C/C(=C1/Nc2ccccc2S1)c1ccnc(OCc2ccc(CN3CCOCC3)cc2)n1", "Potency": "14800 nM (active)"},
      {"molecule": "CN[C@@H](C)C(=O)N[C@H](C(=O)N1CCC[C@H]1C(=O)Nc1snnc1-c1ccccc1)C1CCCCC1", "viability (% of control)": "66.7%"},
      {"molecule": "OC[C@H]1O[C@@H](S[C@@H]2O[C@H](CO)[C@H](O)[C@H](n3cc(-c4cccc(F)c4)nn3)[C@H]2O)[C@H](O)[C@@H](n2cc(-c3cccc(F)c3)nn2)[C@H]1O", "viability (% of control)": "127%"},
      {"molecule": "C=CCNC1=C2CC(C)CC(OC)C(O)C(C)/C=C(\\C)C(OC(N)=O)C(OC)/C=C/C=C(\\C)C(=O)NC(=CC1=O)C2=O", "note": "(stereo not given)", "Potency": "662 nM (active)"},
      {"molecule": "CCN1CCN(Cc2ccc(-c3cc4c(N[C@H](C)c5ccccc5)ncnc4[nH]3)cc2)CC1", "Potency": "20900 nM (active)"},
      {"molecule": "CN[C@H]1CN(c2ccc3c(=O)c(C(=O)O)cn(-c4nccs4)c3n2)C[C@@H]1OC", "Potency": "1080 nM (active)"},
      {"molecule": "COc1cc2c3c(n(CCCN4CCOCC4)c(=O)c2cc1OC)-c1cc2c(cc1C3=O)OCO2", "Potency": "33.2 nM (active)"}
    ]}
  ]
}
